Assay results: PubChem BioAssay (NCATS)
Unmarked numbers belong to inactive results. Results filed as inconclusive are left out. Entries that show only a call come without a potency. Calls of active or inactive are those of the source. Unless noted, calls follow the shape of the dose curve; as a rule, active = well fitted curve in the direction sought with a large enough effect; inconclusive = small, poorly fitted or top-dose-only effect, or another doubt; inactive = no such curve, though single readings can be large; an effect the other way counts as inactive or inconclusive.

Tests used:
[1] = AP1 Signaling Pathway (AID 357; active = well fitted curve in either direction with a large enough effect, not every such curve was filed as active;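 also: ME-180 reporter cells stimulated with EGF at its EC50 level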); conditions: ME-180 AP-1-bla reporter, EGF-induced, beta-lactamase ratio, 5 h; at 17.2 µM (top of the series) unless noted
Method in brief: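 A ratiometric CCF4 readout (405 nm excitation; 460 and 530 nm emission) quantified AP-1-driven beta-lactamase in ME-180 cells after 5 h with compound and EC50 EGF; AC50 values were derived for activators and inhibitors.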

[2] = target: Glucocorticoid receptor (Homo sapiens) (UniProt P04150); experiment: GR-GFP Redistribution (AID 450;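 active = compounds whose dose series gives a full or clear partial fitted curve of increased nuclear translocation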; also: potency is read from the fitted curve at half-maximal effect)
Sequence of Glucocorticoid receptor (Homo sapiens) (P04150 whole entry, looked up, the tested form may be a part): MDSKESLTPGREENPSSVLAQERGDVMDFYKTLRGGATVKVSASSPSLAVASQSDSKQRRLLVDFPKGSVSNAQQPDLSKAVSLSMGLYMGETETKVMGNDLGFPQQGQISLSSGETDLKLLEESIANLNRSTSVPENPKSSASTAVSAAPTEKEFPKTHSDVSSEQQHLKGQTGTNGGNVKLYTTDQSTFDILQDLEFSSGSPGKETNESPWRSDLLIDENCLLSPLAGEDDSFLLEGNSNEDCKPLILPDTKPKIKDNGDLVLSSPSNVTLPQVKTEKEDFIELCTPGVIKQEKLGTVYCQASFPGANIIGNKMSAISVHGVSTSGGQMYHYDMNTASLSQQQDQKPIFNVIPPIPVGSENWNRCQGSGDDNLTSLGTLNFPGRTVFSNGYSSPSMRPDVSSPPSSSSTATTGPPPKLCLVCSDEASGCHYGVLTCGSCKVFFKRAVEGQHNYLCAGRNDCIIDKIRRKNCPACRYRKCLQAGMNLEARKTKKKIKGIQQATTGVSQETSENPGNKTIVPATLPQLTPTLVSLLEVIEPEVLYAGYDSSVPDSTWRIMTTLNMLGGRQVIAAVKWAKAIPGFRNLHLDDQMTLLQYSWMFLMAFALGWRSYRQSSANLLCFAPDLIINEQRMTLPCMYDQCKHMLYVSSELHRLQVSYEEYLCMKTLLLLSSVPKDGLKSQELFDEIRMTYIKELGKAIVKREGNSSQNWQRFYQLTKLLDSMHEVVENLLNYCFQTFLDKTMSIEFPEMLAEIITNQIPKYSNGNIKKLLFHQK

[3] = qHTS Assay for Identification of Small Molecule Agonists for Hypoxia Response Element Signaling Pathway (AID 914; active = well fitted activation curve with a large enough effect in the signal ratio, with a control signal flat, not every such curve was filed as active; the % refers to the signal ratio; also: potency is read from the fitted curve at half-maximal effect); conditions: ME-180 HRE-bla reporter, beta-lactamase ratio, CoCl2, 17 h; activation: stronger effect = higher value
Method in brief: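 Compounds in a titration series were added to ME-180 reporter cells alongside an EC50 level of CoCl2. After 17 hours, beta-lactamase activity was read as the 460nm/530nm emission ratio of CCF4, giving AC50 values.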

[4] = target: Tumor susceptibility gene 101 protein (Homo sapiens) (UniProt Q99816); experiment: qHTS Assay for Iinhibitors of HIV-1 Budding by Blocking the Interaction of PTAP/TSG101: Hit Validation (AID 651600); also: potency is read from the fitted curve at half-maximal effect; nearly all actives have a fitted effect of over 70% in size
Method in brief: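 Compounds are added to the Tsg101 binding domain (10 uM final) in pH 7.5 HEPES buffer. FITC-PTAP peptide follows at 50 nM final. After 20 min at r.t., polarized FITC emission is measured.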

[5] = target: Cytochrome P450 1A2 (Homo sapiens) (UniProt P05177); experiment: p450-cyp1a2 (AID 410; calls by dose curve; also: potency is read from the fitted curve at half-maximal effect)
Sequence of Cytochrome P450 1A2 (Homo sapiens) (P05177 whole entry, looked up): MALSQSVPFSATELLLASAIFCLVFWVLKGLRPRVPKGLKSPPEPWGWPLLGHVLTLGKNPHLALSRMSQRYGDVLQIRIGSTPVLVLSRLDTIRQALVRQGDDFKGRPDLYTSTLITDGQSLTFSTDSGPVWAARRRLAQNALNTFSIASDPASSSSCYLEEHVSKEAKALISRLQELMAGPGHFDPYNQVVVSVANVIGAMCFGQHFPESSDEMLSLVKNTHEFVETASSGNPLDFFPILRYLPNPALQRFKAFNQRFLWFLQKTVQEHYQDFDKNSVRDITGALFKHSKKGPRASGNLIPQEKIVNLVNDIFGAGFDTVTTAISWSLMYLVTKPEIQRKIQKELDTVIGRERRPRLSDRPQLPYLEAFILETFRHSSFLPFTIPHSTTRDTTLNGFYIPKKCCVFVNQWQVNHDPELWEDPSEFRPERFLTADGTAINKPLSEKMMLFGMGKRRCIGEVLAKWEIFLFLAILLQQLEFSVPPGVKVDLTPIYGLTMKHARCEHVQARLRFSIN
Method in brief: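 Luminescent demethylation readout: Luciferin-ME (100uM, equal to Km) turned over by 20nM CYP1A2 for 60 min at room temperature after NADPH regeneration addition, following 10 min compound preincubation. Normalization used 57 uM furafylline as full inhibition.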

[6] = NFAT Signaling Pathway (AID 444; active = well fitted curve in either direction with a large enough effect, not every such curve was filed as active;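 also: carbachol stimulus at about its EC50 of 1 µM final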); conditions: Jurkat NFAT-bla M1, carbachol, beta-lactamase ratio, 5 h; at 17.2 µM (top of the series) unless noted
Method in brief: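 Read-out: CCF4 FRET ratio (460 nm/530 nm) after 1 h RT dye loading, used for %activity and AC50 from titration series. Cells: Jurkat NFAT-β-lactamase/M1 line, treated with compound plus 1 uM carbachol for 5 h, 37 °C.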

[7] = Stat Signaling Pathway (AID 446; active = well fitted curve in either direction with a large enough effect, not every such curve was filed as active;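 also: ME-180 cervical cancer cells given 40 pM IL-6 alongside compound; SIE-controlled beta-lactamase reporter measured as 460/530 nm FRET emission ratio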); conditions: ME-180 (cervical carcinoma) SIE beta-lactamase reporter, IL-6 stimulated, 5 h
Method in brief: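 FRET read-out (405 nm excitation, 460/530 nm emission) of a beta-lactamase reporter under a STAT-inducible element in ME-180 cervical carcinoma cells. Cells with compound receive 40 pM IL-6 for 5 h. Values are normalised to AC90 stimulation and AC90 JAK-inhibitor controls.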

[8] = target: Mitogen-activated protein kinase 10 (Mus musculus) (UniProt Q61831); experiment: JNK3 AlphaScreen Assay (AID 530; active = well fitted curve in either direction with a large enough effect, not every such curve was filed as active;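 also: kinase came from lysate of stimulated human HepG2 cells; signal reports phosphorylation of biotinylated GST-cJun 1-79 at Ser73 with 10 µM ATP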)
Method in brief: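 qHTS titrations with 15 min compound pre-incubation before adding ATP (10 uM final). Read-out: AlphaScreen of Ser73-phosphorylated biotin-GST-cJun using HepG2 lysate JNK3 activated by IL-1β and TNFα.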

[9] = target: 3',5'-cyclic-AMP phosphodiesterase 4B (Homo sapiens) (UniProt Q07343); experiment: qHTS Assay for Inhibitors of PDE-IV (AID 607; active = well fitted activation curve with a large enough effect in the main read-out, with a control signal flat, not every such curve was filed as active)
Sequence of 3',5'-cyclic-AMP phosphodiesterase 4B (Homo sapiens) (Q07343 whole entry, looked up): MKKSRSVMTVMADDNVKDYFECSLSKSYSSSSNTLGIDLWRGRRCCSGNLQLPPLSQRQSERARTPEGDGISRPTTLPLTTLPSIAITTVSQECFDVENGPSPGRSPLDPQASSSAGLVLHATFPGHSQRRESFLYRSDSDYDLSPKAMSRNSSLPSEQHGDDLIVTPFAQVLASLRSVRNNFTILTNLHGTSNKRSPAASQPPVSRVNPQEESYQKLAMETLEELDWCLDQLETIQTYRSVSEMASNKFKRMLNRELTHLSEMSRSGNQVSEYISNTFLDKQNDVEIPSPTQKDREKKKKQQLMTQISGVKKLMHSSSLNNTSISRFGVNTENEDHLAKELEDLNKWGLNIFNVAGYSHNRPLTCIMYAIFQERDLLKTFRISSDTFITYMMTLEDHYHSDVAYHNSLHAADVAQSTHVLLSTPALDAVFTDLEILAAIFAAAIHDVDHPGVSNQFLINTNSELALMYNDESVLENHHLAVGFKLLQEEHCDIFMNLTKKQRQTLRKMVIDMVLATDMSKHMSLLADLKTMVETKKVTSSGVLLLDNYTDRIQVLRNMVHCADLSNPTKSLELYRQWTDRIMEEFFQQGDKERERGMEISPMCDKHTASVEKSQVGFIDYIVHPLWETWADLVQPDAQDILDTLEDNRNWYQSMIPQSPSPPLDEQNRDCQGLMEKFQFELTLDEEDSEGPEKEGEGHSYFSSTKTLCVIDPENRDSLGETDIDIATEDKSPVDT
Method in brief: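 Cell-based read-out of cAMP via a modified cyclic nucleotide-gated channel and membrane potential dye (535/590 nm) in HEK293 cells expressing PDE4 endogenously. Compounds tested up to 22.9 uM final; 100 uM RO 20-1724 reference.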

[10] = target: Guanine nucleotide-binding protein G(i) subunit alpha-1 (Homo sapiens) (UniProt P63096); experiment: qHTS Assay for Inhibitors of RGS12 GoLoco Motif Activity (Green Fluorophore) (AID 879);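 also: negative values mean loss of peptide binding seen as reduced polarization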
Sequence of Guanine nucleotide-binding protein G(i) subunit alpha-1 (Homo sapiens) (P63096 whole entry, looked up): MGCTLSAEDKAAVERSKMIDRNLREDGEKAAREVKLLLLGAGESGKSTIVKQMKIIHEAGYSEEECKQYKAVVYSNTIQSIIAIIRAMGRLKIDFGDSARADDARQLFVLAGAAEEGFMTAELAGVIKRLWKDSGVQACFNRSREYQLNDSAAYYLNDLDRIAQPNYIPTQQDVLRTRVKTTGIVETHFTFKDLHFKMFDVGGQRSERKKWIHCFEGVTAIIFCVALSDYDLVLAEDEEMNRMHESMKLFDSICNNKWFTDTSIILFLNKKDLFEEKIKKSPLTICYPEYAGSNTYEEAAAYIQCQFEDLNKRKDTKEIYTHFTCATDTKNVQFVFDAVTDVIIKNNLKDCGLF
Method in brief: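 A drop in FITC polarization marked displacement of the FITC-tagged RGS12 GoLoco peptide (10 nM) from Gαi1 (50 nM). Compounds were incubated 10 min at room temperature in Tris pH 7.5 buffer containing 150 mM NaCl, 0.1 mM GDP and 0.05% NP40; unlabeled peptide titration served as control.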

[11] = qHTS Assay for Identification of Small Molecule Agonists for Thrombopoietin (TPO) Signaling Pathway (AID 917)
Method in brief: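 Cell-based luciferase reporter screen. Mouse Ba/F3 line stably expressing human TPO receptor; IL-3 removed overnight before plating. Co-treatment with compound and EC50 TPO (26 pM), 24 hrs at 37 C, then luminescence.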

[12] = Confirmation and Secondary Assay for Modulators of Hemoglobin Beta Chain Splicing at IVS2 705 locus (AID 930);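 also: GFP fluorescence per well restored by corrected splicing of the IVS2-705 intron in EGFP; potency is read from the fitted curve at half-maximal effect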
Method in brief: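 Assay measures total GFP intensity per well in HeLa EGFP-705 cells after 2 days with compound; mis-splicing normally truncates EGFP, so fluorescence indicates corrected splicing.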

[13] = target: Muscarinic acetylcholine receptor M1 (Rattus norvegicus) (UniProt P08482); experiment: qHTS Assay for Antagonists of Acetylcholine Muscarinic M1 Receptor: Kinetic Measurement of Intracellular Calcium Response (AID 943); also: nearly all actives have a fitted effect of over 75% in size; also: potency is read from the fitted curve at half-maximal effect;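 as to activity change, negative = inhibition: Fluo-4 calcium signal as peak divided by basal fluorescence over 4 min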
Sequence of Muscarinic acetylcholine receptor M1 (Rattus norvegicus) (P08482 whole entry, looked up): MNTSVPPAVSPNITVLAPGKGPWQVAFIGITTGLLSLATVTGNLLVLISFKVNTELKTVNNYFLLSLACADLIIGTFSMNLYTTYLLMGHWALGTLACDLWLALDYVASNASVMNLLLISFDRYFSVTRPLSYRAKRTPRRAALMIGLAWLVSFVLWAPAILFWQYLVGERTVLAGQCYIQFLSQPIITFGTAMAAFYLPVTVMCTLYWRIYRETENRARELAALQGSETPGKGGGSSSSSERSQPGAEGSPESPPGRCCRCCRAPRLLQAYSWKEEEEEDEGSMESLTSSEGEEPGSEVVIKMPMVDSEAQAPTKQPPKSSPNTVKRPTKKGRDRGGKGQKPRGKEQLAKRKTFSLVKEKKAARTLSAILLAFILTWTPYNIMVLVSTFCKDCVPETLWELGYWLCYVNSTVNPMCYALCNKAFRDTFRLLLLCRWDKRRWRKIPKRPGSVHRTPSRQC
Method in brief: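 Antagonism measured as reduction of carbachol-evoked (EC80, 100 nM final) calcium flux in rat M1-CHO cells after 10 min compound exposure. Fluo-4 signal read kinetically; ratio of maximal to basal fluorescence.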

[14] = target: Pyruvate kinase (Leishmania mexicana) (UniProt Q27686); experiment: qHTS Validation Assay for Inhibitors of Leishmania Mexicana Pyruvate Kinase (AID 945); also: potency is read from the fitted curve at half-maximal effect
Sequence of Pyruvate kinase (Leishmania mexicana) (Q27686 2-499 E452W): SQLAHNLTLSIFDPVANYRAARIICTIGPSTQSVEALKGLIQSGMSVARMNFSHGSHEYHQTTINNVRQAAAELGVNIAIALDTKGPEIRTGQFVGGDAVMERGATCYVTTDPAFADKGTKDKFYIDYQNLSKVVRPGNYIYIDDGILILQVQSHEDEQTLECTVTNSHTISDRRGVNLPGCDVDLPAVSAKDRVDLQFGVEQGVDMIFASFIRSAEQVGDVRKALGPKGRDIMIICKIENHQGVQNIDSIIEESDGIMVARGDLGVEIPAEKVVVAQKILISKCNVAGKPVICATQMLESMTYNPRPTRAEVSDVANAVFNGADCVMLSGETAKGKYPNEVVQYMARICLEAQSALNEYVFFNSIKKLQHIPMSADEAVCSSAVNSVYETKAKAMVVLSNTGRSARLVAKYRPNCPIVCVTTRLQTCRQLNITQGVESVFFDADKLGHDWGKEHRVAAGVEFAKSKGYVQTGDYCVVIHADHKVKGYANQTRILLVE
Method in brief: (§1)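 Pyruvate kinase activity of E451W LmPYK (0.2 nM) was followed as ATP output after 1 h at room temperature with 0.5 mM PEP and 0.1 mM ADP, detected by PKLight luminescence.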

[15] = target: Pyruvate kinase PKM (Homo sapiens) (UniProt P14618); experiment: qHTS Assay for Activators of Human Muscle Pyruvate Kinase (AID 954; active = well fitted curve in the direction sought with a large enough effect, not every such curve was filed as active)
Sequence of Pyruvate kinase PKM (Homo sapiens) (P14618 whole entry, looked up): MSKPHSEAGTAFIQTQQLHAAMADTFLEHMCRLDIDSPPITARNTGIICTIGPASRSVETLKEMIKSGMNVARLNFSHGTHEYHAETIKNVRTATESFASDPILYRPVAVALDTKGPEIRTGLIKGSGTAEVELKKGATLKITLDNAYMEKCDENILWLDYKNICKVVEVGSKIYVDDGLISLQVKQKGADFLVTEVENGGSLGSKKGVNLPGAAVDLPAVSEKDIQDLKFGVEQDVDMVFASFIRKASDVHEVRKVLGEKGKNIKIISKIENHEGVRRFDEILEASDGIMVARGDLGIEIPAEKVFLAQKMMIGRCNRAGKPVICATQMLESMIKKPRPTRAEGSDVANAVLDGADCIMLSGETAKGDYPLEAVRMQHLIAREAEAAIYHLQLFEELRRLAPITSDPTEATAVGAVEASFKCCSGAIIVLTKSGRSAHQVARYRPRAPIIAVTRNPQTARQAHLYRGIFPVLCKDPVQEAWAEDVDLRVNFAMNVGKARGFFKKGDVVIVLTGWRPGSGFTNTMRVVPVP
Method in brief: (§2)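 ATP production by PKM2 detected via luciferase luminescence after 1 h room-temperature reaction (0.1 nM enzyme, PEP at Km 0.5 mM, ADP 0.1 mM, pH 7.2 imidazole buffer). Inhibition scaled to no-enzyme control; activation referenced to 0.3 nM enzyme wells.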

[16] = target: Alpha-galactosidase A (Homo sapiens) (UniProt P06280); experiment: Counterscreen for Glucocerebrosidase Inhibitors: qHTS Assay for Human alpha-Galactosidase at pH 4.5 (AID 992)
Sequence of Alpha-galactosidase A (Homo sapiens) (P06280 whole entry, looked up): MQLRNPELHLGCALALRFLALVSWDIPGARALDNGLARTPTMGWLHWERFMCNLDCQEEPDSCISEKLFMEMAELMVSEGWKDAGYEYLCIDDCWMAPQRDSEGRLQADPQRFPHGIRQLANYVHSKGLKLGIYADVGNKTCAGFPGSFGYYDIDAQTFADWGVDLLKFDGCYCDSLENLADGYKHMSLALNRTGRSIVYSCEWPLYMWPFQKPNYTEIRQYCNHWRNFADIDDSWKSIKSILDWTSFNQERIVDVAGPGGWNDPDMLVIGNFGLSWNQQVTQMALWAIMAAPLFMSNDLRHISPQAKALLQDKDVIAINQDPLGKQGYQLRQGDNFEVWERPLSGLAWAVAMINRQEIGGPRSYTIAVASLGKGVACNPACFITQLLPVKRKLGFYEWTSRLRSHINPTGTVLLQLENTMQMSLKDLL
Method in brief: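 Fluorogenic 1536-well qHTS at pH 4.5 (citrate, Tween-20): 2 nM enzyme, 80 uM 4-MU-alpha-galactoside, 20 min room temperature, NaOH/glycine stop. Titration 0.7 nM to 77 uM, data normalized to no-enzyme and full-activity controls, Hill-fitted AC50.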

[17] = target: alpha-glucosidase (Oryza sativa, rice) (UniProt Q653V4); experiment: Counterscreen for Glucocerebrosidase Inhibitors: qHTS Assay for Rice alpha-Glucosidase at pH 5.0 (AID 997)
Method in brief: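 Endpoint fluorogenic assay at pH 5.0: compounds (0.7 nM to 77 uM) titrated against 4 nM rice enzyme and 400 uM 4-MU-alpha-glucoside for 20 min at room temperature; NaOH/glycine stop, read ex 365/em 440 nm, Hill-fitted AC50.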

[18] = target: Glucocorticoid receptor (Homo sapiens) (UniProt P04150); experiment: GR-EFC Redistribution (AID 451; calls by dose curve; also: potency is read from the fitted curve at half-maximal effect); conditions: CHO-K1 GR-EFC translocation, beta-gal luminescence, 2 h
Method in brief: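 Translocation of GR-ED fusion to nuclear EA restores b-gal, read by luminescence after 1 h room-temperature detection. Engineered CHO-K1 biosensor cells, 1,000/well, exposed 2 h at 37 C to titrations up to 46 uM final.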

[19] = target: Cytochrome P450 3A4 (Homo sapiens) (UniProt P08684); experiment: qHTS Assay for Activators of Cytochrome P450 3A4 (AID 885); also: nearly all actives have a fitted effect of over 65% in size; also: potency is read from the fitted curve at half-maximal effect
Sequence of Cytochrome P450 3A4 (Homo sapiens) (P08684 whole entry, looked up): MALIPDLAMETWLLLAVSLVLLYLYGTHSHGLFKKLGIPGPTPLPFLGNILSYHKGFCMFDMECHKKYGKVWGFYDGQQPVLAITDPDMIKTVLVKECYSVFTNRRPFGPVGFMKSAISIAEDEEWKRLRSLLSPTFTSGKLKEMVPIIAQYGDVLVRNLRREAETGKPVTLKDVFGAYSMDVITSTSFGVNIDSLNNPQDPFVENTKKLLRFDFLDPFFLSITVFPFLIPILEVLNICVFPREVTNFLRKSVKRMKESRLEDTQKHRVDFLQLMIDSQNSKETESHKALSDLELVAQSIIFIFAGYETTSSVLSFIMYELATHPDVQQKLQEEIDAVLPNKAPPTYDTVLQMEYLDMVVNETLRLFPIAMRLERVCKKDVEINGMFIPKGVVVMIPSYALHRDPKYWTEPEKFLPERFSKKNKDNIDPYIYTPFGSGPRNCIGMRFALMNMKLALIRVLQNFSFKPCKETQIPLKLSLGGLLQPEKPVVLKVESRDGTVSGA
Method in brief: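 Luminescent readout of luciferin formed from 25 uM Luciferin-PPXE (KM level) by 20 nM CYP3A4 in 200 mM KPO4, with 60 min NADPH-driven reaction at room temperature after 10 min compound exposure. Ketoconazole (57 uM) defined 100% inhibition.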

[20] = target: Pyruvate kinase PKM (Homo sapiens) (UniProt P14618); experiment: qHTS Assay for Inhibitors of Human Muscle Pyruvate Kinase (AID 958)
Method in brief: as §2

[21] = target: Pyruvate kinase (Leishmania mexicana) (UniProt Q27686); experiment: qHTS Validation Assay for Activators of Leishmania Mexicana Pyruvate Kinase (AID 959)
Method in brief: as §1

[22] = target: Cytochrome P450 2C9 (Homo sapiens) (UniProt P11712); experiment: qHTS Assay for Inhibitors and Substrates of Cytochrome P450 2C9 (AID 883); also: nearly all actives have a fitted effect of over 60% in size; also: potency is read from the fitted curve at half-maximal effect
Method in brief: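 Luminescent read-out of deoxyluciferin hydroxylation, normalized to 57uM sulphaphenazole (AC100). Reaction: 10nM enzyme, 100uM Luciferin-H (equal to KM), 25mM KPO4, 10 min compound preincubation, then 60 min with NADPH regeneration, both at 37C.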

[23] = qHTS Assay for Identification of Small Molecule Antagonists for NFkB Signaling Pathway (AID 895; active = well fitted inhibition curve with a large enough effect in the signal ratio, with a control signal flat, not every such curve was filed as active; the % refers to the signal ratio; also: potency is read from the fitted curve at half-maximal effect)
Method in brief: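 Beta-lactamase reporter read-out (460 and 530 nm emission ratio, 405 nm excitation, 2 hrs substrate loading RT) after 5 hr stimulation with 10 pM TNF alpha in compound-treated NFkB-bla ME-180 cells in low-serum medium.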

[24] = target: Muscarinic acetylcholine receptor M1 (Rattus norvegicus) (UniProt P08482); experiment: qHTS Assay for Antagonists of Acetylcholine Muscarinic M1 Receptor: Measurement of IP-One Response (AID 944); also: nearly all actives have a fitted effect of over 75% in size
Method in brief: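 IP1 accumulation measured via TR-FRET between d2-IP1 and Eu-cryptate anti-IP1 antibody after carbachol (200 nM, EC80) stimulation for 30 min; rat M1-transfected CHO cells received compound 10 min before agonist.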

[25] = target: Cytochrome P450 3A4 (Homo sapiens) (UniProt P08684); experiment: qHTS Assay for Inhibitors and Substrates of Cytochrome P450 3A4 (AID 884); also: nearly all actives have a fitted effect of over 50% in size
Method in brief: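 Luminescent readout of luciferin produced by CYP3A4 (20 nM) dealkylation of Luciferin-PPXE, 25 uM (its KM). NADPH-driven reaction ran 60 min at RT after 10 min compound preincubation; data scaled to 57 uM ketoconazole as 100% inhibition.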

[26] = at 17.2 µM (top of the series) unless noted

CCNC(=O)c1cc2c(=O)n3cccc(C)c3nc2n(CCc2ccccc2)c1=N
activity change, negative = inhibition [1]: 20.4%
Potency [2]: > 20.6 µM
Potency [3]: 10 µM (active)

N#CC1=C(N)C(C#N)(C#N)[C@H](c2ccncc2)[C@H]2CN(C(=O)OCc3ccccc3)CC=C12
activity change, negative = inhibition [1]: -27.2%
Potency [2]: > 20.6 µM

CCN1CC=C2C(C#N)=C(N)C(C#N)(C#N)[C@H](c3cccc(OC)c3OC)[C@H]2C1
activity change, negative = inhibition [1]: 9.63%
Potency [2]: > 20.6 µM
Potency [4]: 29.1 µM (active)

OC[C@@H]1O[C@@H](n2cnc3cncnc32)[C@@H](O)[C@H]1O
Potency [5]: inactive
activity change, negative = inhibition [6]: -10.9% [at 38 µM]
activity, negative = inhibition [7, 26]: -14.6% [at 38 µM]
Potency [2]: > 46 µM
Potency [8]: inactive
Potency [9]: inactive
outcome [10]: inactive
activation [3]: 4.26%
Potency [11]: inactive
Potency [12]: 12.6 µM (active)
Potency [13]: inactive
Potency [14]: inactive
outcome [15]: inactive
outcome [16]: inactive
outcome [17]: inactive

Oc1cc(O)cc(/C=C\c2ccc(O)c(O)c2)c1
Potency [5]: 5.01 µM (active)
activity change, negative = inhibition [6]: 5.18% [at 38 µM]
Potency [2]: > 46 µM
Potency [18]: > 46 µM
Potency [8]: inactive
Potency [9]: inactive
Potency [19]: inactive
Potency [14]: 1.26 µM (active)
outcome [15]: inactive
Potency [20]: 2.51 µM (active)
Potency [21]: inactive
outcome [16]: inactive
outcome [17]: inactive

COc1cc([C@H]2c3cc4c(cc3[C@@H](O)[C@@H]3COC(=O)[C@H]23)OCO4)cc(OC)c1OC
Potency [5]: inactive
activity change, negative = inhibition [6]: -22.1% [at 38 µM]
activity, negative = inhibition ([7]; at 17.2 µM (top of the series)): 16.9%
activity, negative = inhibition ([7]; at 38 µM (top of the series)): -4.5%
Potency [8]: inactive
Potency [9]: inactive
outcome [10]: inactive
Potency [22]: 6.31 µM (active)
Potency [19]: inactive
Potency [23]: inactive
Potency [24]: inactive
Potency [14]: inactive
outcome [15]: inactive
outcome [16]: inactive
outcome [17]: inactive

CCCCCCCCCCCCCCCCCC(=O)O[C@H](CC(=O)O)C[N+](C)(C)C
Potency [5]: inactive
activity, negative = inhibition [7, 26]: -28.3% [at 38 µM]
Potency [2]: > 46 µM
Potency [18]: > 46 µM
Potency [8]: inactive
Potency [9]: inactive
outcome [10]: inactive
Potency [22]: inactive
Potency [11]: inactive
Potency [13]: 1 µM (active)
Potency [14]: inactive
outcome [15]: inactive
outcome [16]: inactive
outcome [17]: inactive

C=CCN1CCc2c(cc(O)c(O)c2Br)[C@H](c2ccccc2)C1
Potency [5]: 12.6 µM (active)
activity, negative = inhibition [7, 26]: 7.2% [at 38 µM]
Potency [2]: > 46 µM
Potency [18]: > 46 µM
Potency [9]: inactive
outcome [10]: inactive
Potency [25]: inactive
Potency [19]: 20 µM (active)
Potency [14]: inactive
outcome [15]: inactive
outcome [16]: inactive
outcome [17]: inactive

C[C@H](N)C1CCC(C(=O)Nc2ccncc2)CC1 (stereo partly drawn)
Potency [5]: inactive
activity change, negative = inhibition [6]: 3.2% [at 38 µM]
activity, negative = inhibition [7, 26]: -8.56% [at 38 µM]
Potency [2]: > 46 µM
Potency [18]: > 46 µM
Potency [8]: inactive
Potency [9]: inactive
outcome [10]: inactive
Potency [19]: inactive
Potency [23]: 7.94 µM (active)
Potency [14]: inactive
outcome [15]: inactive
outcome [16]: inactive
outcome [17]: inactive

C=CCNC(=O)C(C#N)c1nc2ccccc2nc1N1CCCCCC1 (stereo not drawn)
activity change, negative = inhibition [1]: -18.4%
Potency [2]: > 20.6 µM

CCOc1ccc2c(ccc(/C=C\c3cc(C)c4cccnc4c3O)[n+]2C)c1
activity change, negative = inhibition [1]: -9.14% [at 7.69 µM]
Potency [2]: > 46 µM
Potency [18]: > 9.22 µM
Potency [9]: inactive

CNCC[C@H](Oc1ccccc1C)c1ccccc1
Potency [5]: 15.8 µM (active)
activity, negative = inhibition [7, 26]: -13.9% [at 38 µM]
Potency [2]: > 46 µM
Potency [18]: > 46 µM
Potency [8]: inactive
outcome [10]: inactive
Potency [13]: 11.2 µM (active)
Potency [14]: inactive
outcome [15]: inactive
outcome [16]: inactive
outcome [17]: inactive
